# Screens deposited in PubChem BioAssay by several laboratories.
# Only some compounds are listed: those with a hit (about 1.4% of all), similar ones and a draw of the others.
# BCLXL inh: Bcl-xL (human) inhibition; actives 0.7% (n = 320,000); Q07817; GST-Bcl-xL / FITC-Bim BH3 peptide fluorescence polarization; inhibition, % at 10.9 µM; AID 2129;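 active = inhibition above the mean of all tested compounds plus 3 SD, cutoff set per campaign, cut at about 30% in these data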;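 note: 0% = DMSO wells and 100% = unlabeled Bim-BH3 peptide competitor; inhibitors lower millipolarization by displacing the labeled peptide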
# eLon inh: inhibitors of E. coli Lon protease. purified E. coli Lon protease, fluorescence polarization. inhibition, % at 7.94 µM. actives 0.42% (n = 360,000); in the data active = inhibition above about 13%, passing the limit was not always enough;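 note: 0% = enzyme with probe and DMSO and 100% = no enzyme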
# GLD-1 RNA inh: GLD-1-TGE RNA interaction inhibition (C. elegans); actives 0.44% (n = 320,000); purified GLD-1 + fluorescein TGE RNA, fluorescence polarization; inhibition, % at 5.96 µM; AID 2280;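 active = percent inhibition above a per-plate cutoff, the plate mean of test compounds plus 3 SD, cut at about 30% in these data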;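 note: 0% = DMSO wells with GLD-1 and probe and 100% = wells lacking GLD-1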
# MEX-5 binding: C. elegans MEX-5 TCR-2 RNA binding activity | Q9XUB2 | MEX-5/FITC-TCR2 RNA binding, fluorescence polarization; hits give low values | activity score (negative = inhibition of binding), % at 10 µM | actives 0.38% (n = 300,000);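 active = inhibition past about -25% in most replicates, and total fluorescence under double the plate's negative control median, limit read from the data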;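 note: 0% = DMSO and -100% = 5 µM competing unlabeled TCR2 RNA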
# Target sequence (Q9XUB2 whole entry, looked up): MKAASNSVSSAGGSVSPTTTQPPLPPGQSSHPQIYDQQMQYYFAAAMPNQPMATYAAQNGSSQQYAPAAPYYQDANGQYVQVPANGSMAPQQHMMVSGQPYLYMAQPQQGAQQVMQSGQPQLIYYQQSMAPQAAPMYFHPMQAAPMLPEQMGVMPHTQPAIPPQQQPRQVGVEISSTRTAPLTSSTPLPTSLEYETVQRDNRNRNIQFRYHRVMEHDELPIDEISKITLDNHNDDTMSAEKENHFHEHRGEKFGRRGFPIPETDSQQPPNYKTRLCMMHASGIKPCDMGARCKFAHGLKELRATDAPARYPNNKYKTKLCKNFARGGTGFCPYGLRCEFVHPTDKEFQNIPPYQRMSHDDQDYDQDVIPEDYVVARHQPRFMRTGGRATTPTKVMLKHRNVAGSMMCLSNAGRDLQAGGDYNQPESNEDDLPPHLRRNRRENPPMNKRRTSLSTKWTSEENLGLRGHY
# MCL1-BIM inh: disrupts human MCL1 binding to BIM-BH3 peptide; Q07820; GST-MCL1 / FITC-Bim-BH3 fluorescence polarization; inhibition, % at 10.9 µM; actives 0.68% (n = 320,000); AID 2057;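 active = inhibition above the mean inhibition of all tested compounds plus 3 SD, set per campaign, cut at about 40% in these data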;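 note: 0% = DMSO wells and 100% = unlabeled Bim-BH3 peptide control; higher means more loss of mP so more displacement of Bim peptide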
# BCLXL inh confirm: counter-screen for MCL1 inhibitors: confirmation of human Bcl-xL inhibitors; inhibition, % at 10.9 µM; GST-Bcl-xL / FITC-Bim BH3 peptide FP binding; actives 54% (n = 1,700); shares compounds with MCL1-BIM inh;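 active = inhibition above a cutoff equal to the mean inhibition of all tested compounds plus 3 SD, cut at about 30% in these data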;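 note: 0% = DMSO wells and 100% = unlabeled Bim BH3 control peptide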
# MCL1 inh confirm: confirmation of human MCL1 and BIM-BH3 interaction inhibitors. AID 2168. GST-MCL1 / FITC-Bim-BH3 fluorescence polarization. shares compounds with MCL1-BIM inh. inhibition, % at 10.9 µM. actives 61% (n = 1,700);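 active = inhibition above the average of all tested compounds plus 3 SD, cut at about 40% in these data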;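 note: 0% = DMSO wells and 100% = unlabeled Bim-BH3 control peptide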
# Numbers without * were called inactive; ? = inconclusive; / = not tested or not shown; + = active, no number.
SMILES,BCLXL inh,eLon inh,GLD-1 RNA inh,MEX-5 binding,MCL1-BIM inh,BCLXL inh confirm,MCL1 inh confirm
Cc1ccc(CSc2ccc(C(=O)N3CCOCC3)cc2[N+](=O)[O-])cc1,5,2,-7,3,49*,8,-1
COC(=O)C1=C(C)N(C)C(=O)NC1c1cc2c(cc1[N+](=O)[O-])OCO2 (configuration not stated),59*,0,28,-6,54*,44*,40*
Cc1cc(-n2c(=O)c(C#N)cc3c(=O)n4ccccc4nc32)no1,43*,-1,17,-15,56*,45*,58*
CC1(C)CC(=O)C2=C(C1)OC(N)=C(C#N)C21CCN(Cc2ccccc2)CC1,74*,-3,30,-15,73*,63*,70*
Oc1cccc(C=NCc2ccccc2)c1O,30,21,13,0,64*,32*,65*
N=c1c(C(=O)NCCc2ccccc2)cc2c(=O)n3ccccc3nc2n1CCCN1CCOCC1,6,-9,-7,-1,8,/,/
CC(C)(C)c1ccc(-n2ncc3c2CCCC3NC(=O)c2ccco2)cc1 (configuration not stated),/,-17,/,/,/,/,/
CC1=C([N+](=O)[O-])C(c2ccccc2)NC(=O)N1 (configuration not stated),1,-7,0,1,-4,/,/
Cc1ccc(S(=O)(=O)CCC(=O)OCc2nnc(-c3ccccc3)o2)cc1,/,-8,3,/,/,/,/
Cc1noc(/C=C/N(C)C)c1S(=O)(=O)N1CCCC(C(=O)N2CCCCC2)C1 (configuration not stated),72*,-5,32*,-1,66*,17,8
COc1ccc2nc3ccccc3nc2c1NC(=O)c1ccc(Cl)cc1,50*,-27,-3,-31*,104*,82*,105*
CCOc1cc(N2CCOCC2)c(OCC)cc1NC(=O)c1c(C)noc1C,/,-4,/,/,/,/,/
Cc1ccc(NC(=O)CN2C(=O)NC3(CCCCCC3)C2=O)cc1Cl,-5,2,-2,/,-21,/,/
Cc1ccc(Cl)cc1NC(=O)c1ccccc1OCC(=O)N1CCOCC1,-4,5,7,0,63*,7,13
Clc1cccc(/C=N/N2CCN(Cc3ccccc3)CC2)c1,8,-3,17,3,-6,/,/
COc1cccc2c(=O)c3cccc(N)c3[nH]c12,63*,7,13,-4,87*,44*,42*
CCOc1cccc(-c2c(C(=O)N/N=C/c3ccc(Br)cc3)nnn2-c2nonc2N)c1,1,9,0,0,-5,/,/
CC(=O)NC1CC(C)(C)N(OC(C)=O)C(C)(C)C1,/,-2,/,-1,/,/,/
Cc1ccc(CNC(=O)C2CCC(=O)N(Cc3ccc(Cl)cc3)C2)cc1F (configuration not stated),/,2,/,-1,/,/,/
CCOc1ccc(NCC(=O)N/N=C/C=C/c2ccccc2)cc1,1,-9,6,0,-2,/,/
O=C1CN(C(=O)CN2CCN(S(=O)(=O)c3ccccc3)CC2)c2ccccc2N1,/,0,/,/,/,/,/
CN1C(=CC=C2C=C(I)C(=O)C(I)=C2)C(C)(C)c2ccccc21,/,0,/,/,/,/,/
Cn1cc(/C=C2\SC(=O)NC2=S)c2ccccc21,62*,1,-5,-1,60*,74*,82*
Nc1cc2c(cc1[N+](=O)[O-])OCO2,10,-2,-1,-2,44*,41*,78*
O=C(CN1C(=O)/C(=C\c2ccco2)SC1=S)Nc1ccc(O)cc1C(=O)O,46*,-25,-1,-11,76*,23,38
SMILES,BCLXL inh,eLon inh,GLD-1 RNA inh,MEX-5 binding,MCL1-BIM inh,BCLXL inh confirm,MCL1 inh confirm
Nc1cccnc1Oc1ccccc1F,7,-1,1,-3,7,/,/
Oc1cccc(C=Nc2cccc3ccccc23)c1O,38*,-8,24,-4,66*,31*,52*
COc1ccccc1NC(=O)C1CCCN(c2cnccn2)C1 (configuration not stated),2,-4,1,0,-1,/,/
COC(=O)N/N=C/c1cn(CCOc2cccc(OC)c2)c2ccccc12,-2,-3,-2,-1,-11,/,/
COCCn1cc(-c2csc(N)n2)c2ccccc21,54*,8,26,-13,60*,16,14
CCOc1ccc2[nH]c(C)c(CN3CCOCC3)c(=O)c2c1,8,4,6,-8,4,/,/
CCOc1ccc(N/C(=C(/C(Cl)=C(Cl)Cl)[N+](=O)[O-])n2cncn2)cc1,92*,/,55*,-49*,93*,121*,156*
COc1cc2cc(CN(Cc3nnnn3Cc3ccco3)C3CCCCC3)c(=O)[nH]c2cc1OC,47*,4,30,-10,60*,24,20
CC(C)(CC1(C)NC(=O)NC1=O)OCc1ccccc1 (configuration not stated),/,1,/,/,/,/,/
CCOc1ccc(/C=C/C(=O)Nc2ccc(OC)cc2[N+](=O)[O-])cc1,57*,6,63*,?,83*,60*,68*
COc1ccc(C(=O)Nc2nc3ccccc3[nH]2)cc1OC,-1,3,-3,-1,-2,/,/
Cc1cc(C)n(-c2nc3ccccc3nc2Nc2ccc3[nH]c(=O)[nH]c3c2)n1,79*,-7,65*,-3,54*,43*,36
COc1ccc(OC)c(NC(=O)COC(=O)c2cc3c(s2)CCC3)c1,6,-1,8,1,57*,11,43*
CCOCCCNC(=O)C(NC(=O)CNC(C)=O)c1ccc(Cl)cc1 (configuration not stated),3,-2,0,-3,2,/,/
Cc1nc2c([nH]1)C1(CCN(Cc3ccccc3)CC1)C(C#N)=C(N)O2,163*,10,93*,/,+,32*,46*
O=C(NCCc1c[nH]c2ccccc12)c1ccc(S(=O)(=O)NCc2ccco2)cc1,3,-5,-1,/,-1,/,/
O=C(NNC1=Nc2cccc3cccc1c23)c1ccc(Br)cc1,28,-29,14,-5,41*,57*,81*
CCC1Oc2ccccc2N(CC(=O)NC2CCCC2)C1=O (configuration not stated),0,-8,0,-3,1,/,/
CCCN1CCC2(CC1)C(C#N)=C(N)Oc1c2sc2nc(C)cc(C)c12,69*,-37,30,-1,70*,45*,46*
O=S(=O)(c1cccc2cccnc12)N1CCCCC1,6,-14,2,4,-1,/,/
O=[N+]([O-])c1ccc2nc(-c3ccc(OC(F)F)cc3)cn2c1,13,-7,14,-3,94*,1,3
